High-throughput results (PubChem BioAssay)
A selection: hits, their analogues and other compounds. The true share with any hit is near 21%.
Sm TGR inh: qHTS Assay for the Inhibitors of Schistosoma Mansoni Peroxiredoxins; Schistosoma mansoni thioredoxin glutathione reductase (TGR), Q962Y6; purified TGR, DTNB reduction, TNB absorbance 405 nm; Potency, µM (series often up to 114 µM), for inactives: at the top dose activity change, negative = inhibition, hits mostly inhibitors; actives 3% (n = 360,000); AID 485364, 2010; further: potency means the concentration at half of the fitted maximal effect; on the % scale 0 is the no-effect control and ±100 the full control effect; nearly all actives have a fitted effect of over 60% in size
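First, TGR (20 nM dispensed) and NADPH were mixed with compound. Second, a 15 min room-temperature incubation followed. Third, further NADPH and then DTNB were added to start the reaction. Finally, TNB absorbance was monitored kinetically.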
Pf growth 96h: Primary qHTS for delayed death inhibitors of the malarial parasite plastid, 96 hour incubation. AID 504834, 2011. actives 6.9% (n = 320,000). Potency, µM (top dose mostly 28.7 µM), for inactives: at the highest dose activity change, negative = inhibition, usual class: inhibitors. P. falciparum luciferase reporter growth, 96 h; further: potency means the concentration at half of the fitted maximal effect; on the % scale 0 is the no-effect control and ±100 the full control effect
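Two-generation exposure (96 h) targets delayed-death phenotype. Reporter parasites carrying integrated firefly luciferase, in red cells at 2% hematocrit and 0.05% parasitemia final, kept at 37 C, 5% CO2; luminescence loss indicates inhibition.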
CHX counter: Cycloheximide Counterscreen for Small Molecule Inhibitors of Shiga Toxin | cell reporter, cycloheximide protein synthesis inhibition counterscreen | max response, % | actives 12% (n = 300,000) | AID 2314, 2010; in the data active means max response mostly above about 13%, no sharp cut-off; inactive means mostly below about 14%; further: read at 38.3 µM for the half of the compounds with a filed dose; 0% is about no effect
NS1 inh: qHTS Assay for Inhibitors of Influenza NS1 Protein Function. actives 0.4% (n = 270,000). Potency, µM (top dose mostly 46.1 µM), for the others: top-dose activity, positive = more growth; calls by dose curve; further: potency means the concentration at half of the fitted maximal effect; actives are rising curves; nearly all actives have a fitted effect of over 50% in size
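Read-out: OD600 growth recovery of NS1-expressing budding yeast. Cells grown overnight at 30C in -URA glucose medium, washed, resuspended and diluted 1:100 in 2% galactose assay medium, pH 6.0. Same strain lacking NS1 served as positive control.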
Shiga inhibitor: A qHTS for Small Molecule Inhibitors of Shiga Toxin; actives 9.2% (n = 290,000); Vero cells, Shiga toxin protein synthesis inhibition reporter; inhibition, % at 38.7 µM; in the data active means inhibition mostly above about 28%, no sharp cut-off; inactive means mostly below about 43%; further: 0% is about no effect
Pf growth 48h: Primary qHTS for delayed death inhibitors of the malarial parasite plastid, 48 hour incubation; AID 504832, 2011; P. falciparum luciferase growth in erythrocytes, 48 h; Potency, µM (highest dose often 28.7 µM), inactives show top-dose activity change, negative = inhibition, hits mostly inhibitors; actives 5.9% (n = 310,000); further: potency means the concentration at half of the fitted maximal effect; on the % scale 0 is the no-effect control and ±100 the full control effect
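Erythrocytes infected with P. falciparum carrying an integrated firefly luciferase reporter (2% hematocrit, 0.1% parasitemia final) were exposed to compounds in RPMI 1640 with 0.5% Albumax at 37 C, 5% CO2. Growth inhibition was scored as reduced luminescence.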
* hit, by the source's call; ? = inconclusive; . = no result given. Unless noted, the call rests on the fitted dose curve; in most records, active means well fitted curve in the direction sought with a large enough effect; inconclusive means small, poorly fitted or top-dose-only effect, or another doubt; inactive means no such curve, though single readings can be large; an effect the other way counts as inactive or inconclusive.

SMILES	Sm TGR inh	Pf growth 96h	CHX counter	NS1 inh	Shiga inhibitor	Pf growth 48h
CC(Cc1ccccc1)N1C(=O)c2ccccc2C1=O (stereo unspecified)	0.0%	-4.1%	21.8*	-8.6%	49.0*	2.1%
Nc1nc(COc2ccccc2C=O)nc(Nc2ccccc2)n1	0.7%	-0.3%	6.9	-3.3%	-5.1	7.3%
CN(CCOc1ccc(Cl)cc1)C(=O)CN1C(=O)NC2(CCCC2)C1=O	3.0%	-4.9%	.	.	.	-1.7%
O=C(NC(=S)NCc1ccccc1)c1ccc(Br)o1	-18.7%	1.6%	12.3	-9.4%	26.9	21.8%
CCOC(=O)[C@H]1[C@H]2COc3ccc(Br)cc3[C@@H]2N2C(=O)c3cc(F)c(F)cc3NC(=O)[C@@]12C	5.7%	?	.	.	.	16.5µM*
Cc1ccc2oc(=O)n(CCCOc3ccc(Cl)cc3)c2c1	-1.0%	.	.	.	.	.
O=C(CCN1C(=O)c2cccc3cccc(c23)C1=O)NCc1ccco1	.	-25.4%	-3.3	0.9%	-10.9	11.8%
O=C(/C=C/c1cccc([N+](=O)[O-])c1)Nc1ccc(Cl)cn1	.	95.4%	8.4	-1.6%	78.3	-68.8%
Cc1ccc2c(Cl)c(C(=O)Nc3cccnc3)sc2c1	0.6%	31.8%	58.5*	-25.5%	126.4*	16.0%
O=C(NNC(=O)c1ccccc1O)c1ccc(Cl)c(S(=O)(=O)N2CCc3ccccc32)c1	-3.5%	-3.6%	.	.	.	?
c1cnc2nc(-c3ccc4c(c3)OCO4)cn2c1	13.4%	45.7%	34.7*	-3.9%	37.7*	127.8%
O=c1n(S(=O)(=O)c2cccc3cccnc23)c2ccccc2n1S(=O)(=O)c1cccc2cccnc12	0.2%	6.57µM*	-3.5	13.5%	-23.2	.
CCOC(=O)c1c(C)[nH]c(C(=O)NCCc2ccc(OC)c(OC)c2)c1C	3.6%	?	2.4	5.6%	2.7	?
COc1ccc(CC(=O)NC(c2ccccc2)c2ccc(C)cc2)c(OC)c1 (stereo unspecified)	-1.6%	?	18.4	-2.9%	-6.4	10.4µM*
Cc1cccc[n+]1CC(=O)/C=C1\N(C)c2ccccc2C1(C)C	-1.9%	2.94µM*	3.2	1.2%	6.9	2.94µM*
COc1cc(/C=C(\C#N)C(=O)Nc2cccc3ncccc23)ccc1O	.	16.2%	-2.3	12.1%	-10.3	-0.4%
NC1=C(c2ccc([N+](=O)[O-])cc2)C(=O)CO1	-2.5%	18.6%	11.8	-2.2%	-61.9	2.5%
CCN(Cc1ccccc1)C(=O)Cn1c(=O)n(-c2ccc(Cl)c(Cl)c2)c(=O)c2c(C)c(C(=O)N(C)C)sc21	-17.9%	.	.	.	.	.
S=C(NCCN1CCOCC1)N/N=C/c1cccs1	-1.1%	2.33µM*	-5.1	4.5%	-5.5	3.29µM*
O=C(CSc1ncccc1C(=O)Oc1ccccc1Cl)Nc1ccccc1Cl	0.1%	.	19.7	.	64.4*	.
Cc1ccc(NC(=O)CCN2CCC(C)CC2)cc1	-22.9%	13.1µM*	-3.1	-1.8%	-6.4	34.2%
O=C(Nc1nc2ccccc2[nH]1)C1CCN(C(=O)c2ccc(F)cc2)CC1	-5.1%	4.7%	.	.	.	-6.7%
Cc1ccnc(NC(c2ccsc2)c2ccc3ccc(C)nc3c2O)c1 (stereo unspecified)	.	-1.1%	6.7	-3.7%	20.7	?
Cc1ccc(-c2ccc(CCC(=O)O)n2-c2cccc(C(=O)O)c2)cc1	12.6µM*	3.9%	70.7*	5.7%	151.5*	105.1%
COc1ccc(/C=N/N2CCOCC2)cc1O	4.0%	30.5%	28.2*	22.9%	48.0*	32.5%
SMILES	Sm TGR inh	Pf growth 96h	CHX counter	NS1 inh	Shiga inhibitor	Pf growth 48h
Cc1ccc(-c2nnc3ccc(SCC(=O)NCc4ccco4)nn23)cc1	50.1µM*	145.1%	-2.4	0.9%	-8.5	-11.0%
COC(=O)C1=C(C)N(c2ccc(OC)cc2)C(C)=C(C(=O)OC)C1c1ccccc1	1.2%	?	-2.0	-1.9%	-1.4	1.31µM*
C/C(=N/N1CCN(c2ccccn2)CC1)c1cccc([N+](=O)[O-])c1	-15.0%	-12.5%	14.7*	0.6%	21.7	23.3%
O=CN1N=C(c2ccccc2)CC1c1ccccc1[N+](=O)[O-] (stereo unspecified)	7.2%	28.6%	-2.3	3.9%	-1.7	-2.8%
CCN1CCN(c2cc(C)c3cc(NC(=S)N(C)Cc4ccccc4)ccc3n2)CC1	9.5%	28.4%	10.4	-2.7%	-6.1	?
Cc1c(NC(=O)Nc2cccs2)cccc1[N+](=O)[O-]	-19.6%	-26.3%	12.2*	.	32.3	0.1%
O=C(NC(=O)c1ccc(F)cc1F)Nc1ccc(Cl)cc1	5.1%	164.7%	7.9	-5.2%	21.3	5.22µM*
CSCCC(NC(=O)c1cccc([N+](=O)[O-])c1)c1nc2ccccc2[nH]1 (stereo unspecified)	-6.4%	?	-7.0	-18.8%	-6.9	?
O=C(/C=C/Nc1ccc(F)cc1)c1ccc(Oc2ncccn2)cc1	-0.5%	14.6%	15.4*	-3.0%	37.9	30.1%
Cc1ccc(N2CCN(C(=O)c3ccccc3NC(=O)/C=C\C(=O)O)CC2)cc1	?	-27.0%	-3.9	6.7%	22.4	-0.8%
CNC(=O)c1ccc(-c2ccccc2)s1	-22.3%	107.1%	34.1*	-68.8%	69.2*	3.3%
CSC(=Nc1cccc(C)c1)NC#N	0.8%	7.8%	-2.9	2.3%	-4.9	1.6%
Cc1ccc(-c2cc3nc(C)cc(NCc4ccco4)n3n2)cc1	-32.6%	21.8%	54.5*	-44.2%	58.9*	3.2%
O=c1c2ccccc2cnn1-c1nc2ccccc2[nH]1	-8.9%	-40.6%	-10.5	.	-34.8	-31.3%
COc1ccccc1N1CCN(C(=O)c2oc3ccccc3c2N)CC1	-2.3%	.	.	.	.	.
O=C(Nc1ccc(NC(=O)C2CCCCC2)nc1)c1ccccn1	.	98.6%	43.6*	-8.8%	81.4*	20.3%
COc1ccccc1NC(=O)N(Cc1ccco1)Cc1cc2ccc(C)c(C)c2[nH]c1=O	?	3.5%	-4.0	2.5%	-1.3	?
Cc1ccc(C2=NS(=O)(=O)N(C)C(C(=O)Nc3ccc4c(c3)OCO4)=C2)cc1	2.5%	5.1%	18.1*	11.7%	17.7*	2.4%
C=C1/C(=C\C=C2/CCC[C@]3(C)[C@@H]([C@H](C)CCCC(C)(C)O)CC[C@@H]23)C[C@@H](O)C[C@@H]1O	?	14.7%	17.3	.	33.1	6.4%
COc1ccc(OCc2nc(N)nc(Nc3ccccc3)n2)cc1	-2.5%	?	21.3*	6.6%	24.7	7.9%
